# Assay results as given in PubChem BioAssay AID2283260 (EPA ToxCast).
# Inconclusive results are not listed. Calls of active or inactive are those of the source. How the source made its calls: active means hit-call score of the fitted dose curve at least 0.9, where 1 is the maximum; inconclusive means response in the unintended direction; inactive means score below 0.9.
# Target: human Complement Component 5, Anaphylatoxin Receptor (C5a), C5AR1 (gene 728) (UniProt P21730)
# Assay: NVS_GPCR_hC5a: NovaScreen (NVS) G Protein-Coupled Receptor Assay for human Complement Component 5, Anaphylatoxin Receptor (C5a)
# Method: NVS_GPCR_hC5a is a biochemical, single-readout assay that uses extracted gene-proteins from U937 in a cell-free assay. Measurements were taken 2 hours after chemical dosing in a 96-well plate.NVS_GPCR_hC5a is one of one assay component(s) measured or calculated from the NVS_GPCR_hC5a assay. It is designed to make measurements of radioligand binding, a form of binding reporter, as detected with scintillation counting signals by Filter-based radiodetection technology.Data from the assay component NVS_GPCR_hC5a was analyzed into 1 assay endpoint. This assay endpoint, NVS_GPCR_hC5a, was analyzed in the positive analysis fitting direction relative to DMSO as the negative control and baseline of activity. Using a type of binding reporter, loss-of-signal activity can be used to understand changes in the binding as they relate to the gene C5AR1. Furthermore, this assay endpoint can be referred to as a primary readout, because the performed assay has only produced 1 assay endpoint. To generalize the intended target to other relatable targets, this assay endpoint is annotated to the gpcr intended target family, where the subfamily is rhodopsin-like receptor.
# Binding assays used specific radioligands (tritiated, iodinated) with non-radioactive competitive displacement ligands in agonist or antagonist protocols (as indicated) and various reference compounds and inhibitors to titrate specific binding to receptors and transporters. Most enzyme assays (CYPs, kinases, phosphatases, proteases, HDACs) used recombinant protein and specific substrates (fluorescence mostly, some colorimetric and radioactive) and inhibitors, followed by a biochemical separation of substrate and product. All assays for the biochemical HTS were initially run in duplicate at a single concentration (10 uM for CYP450 assays and 25 uM for all others). Assay-chemical combinations meeting a pre-defined threshold (e.g., 30% inhibition and other criteria defined below) were then run in singleton concentration-response format with maximum concentration of 20 uM for CYPs and 50 uM for all others. Each assay was run with positive and negative controls, and concurrent controls on every plate. The follow-up (secondary) screen tested active chemical-pairs in concentration series, as well as a few additional assays not tested in the primary screen, some selected negative inactives, and several cases re-run in the concentration series for confirmatory purposes.
# human Complement Component 5, Anaphylatoxin Receptor (C5a), C5AR1 (gene 728), sequence (P21730 whole entry, looked up): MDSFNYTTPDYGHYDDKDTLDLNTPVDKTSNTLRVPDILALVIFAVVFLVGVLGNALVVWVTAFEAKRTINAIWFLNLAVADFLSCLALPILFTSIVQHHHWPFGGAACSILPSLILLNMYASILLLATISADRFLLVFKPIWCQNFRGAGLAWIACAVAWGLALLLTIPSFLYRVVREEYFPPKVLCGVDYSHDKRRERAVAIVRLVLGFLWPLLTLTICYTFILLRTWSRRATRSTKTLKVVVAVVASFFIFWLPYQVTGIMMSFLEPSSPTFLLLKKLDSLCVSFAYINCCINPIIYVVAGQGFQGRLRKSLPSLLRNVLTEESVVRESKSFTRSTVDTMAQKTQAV
Structure (SMILES),outcome,AC50
CCOC(=O)NCCOc1ccc(Oc2ccccc2)cc1,inactive,
CCC(C)(C)C(=O)OC1=C(c2ccc(Cl)cc2Cl)C(=O)OC12CCCCC2,inactive,
COC(=O)c1c(C(F)F)nc(C(F)(F)F)c(C2=NCCS2)c1CC(C)C,inactive,
CCOC(=O)O[C@H](C)OC(=O)c1ccc2c(c1)cc(C(=O)NC1CCN(C(C)C)CC1)n2Cc1cc(-c2ccc(Cl)s2)on1,,39.6 µM (active)
COc1cc(OC)nc(NC(=O)NS(=O)(=O)c2ncccc2OCC(F)(F)F)n1,inactive,
CCC[CH2][Sn]([Cl])([CH2]CCC)[CH2]CCC,inactive,
CCCCCCCCCC,inactive,
CC1(C)C(C=C(Cl)Cl)C1C(=O)OC(C#N)c1cccc(Oc2ccccc2)c1 (centres undefined),inactive,
Oc1ccc(C(c2ccc(O)cc2)C(Cl)(Cl)Cl)cc1,inactive,
C#CCOS(=O)OC1CCCCC1Oc1ccc(C(C)(C)C)cc1 (centres undefined),inactive,
CCCCCCCCCC[N+](C)(C)CCCCCCCCCC,,42.3 µM (active)
COc1ccc(C(c2ccc(OC)cc2)C(Cl)(Cl)Cl)cc1,inactive,
[Cl-].[Cl-].[Hg+2],,25 µM (active)
C=CCc1cc(S(=O)(=O)c2ccc(O)c(CC=C)c2)ccc1O,inactive,
